Only some compounds are listed: those with a hit (about 8% of all), similar ones and a draw of the others.
LASV entry inh = blocks Lassa virus binding to or entry into cells; Lassa virus pseudotype entry inhibition, cell reporter; Potency, µM (highest dose often 37.9 µM), actives largely listed as inhibitors; actives 1.2% (n = 300,000); calls by dose curve; tested in HEK293 cells; note: nearly all actives have a fitted effect of over 50% in size
FMDV inh = foot and mouth disease virus antiviral activity; actives 1.2% (n = 410,000); Potency, µM (series often up to 57.9 µM), most hits filed as inhibitors; FMDV antiviral cell-based qHTS; AID 1159524; calls by dose curve; tested in HEK293T cells; note: read-out not given here; nearly all actives have a fitted effect of over 45% in size
HCMV antiviral = human cytomegalovirus inhibition | HFF cells, HCMV-luciferase reporter, 72 h; hits give low values | AID 1259415 | activity change, negative = inhibition, % at 57.5 µM | actives 4.5% (n = 410,000); in the data active = activity change below about -60%; inconclusive = no clear call, values can overlap the other calls; inactive = above about -39%
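After 16 h attachment at 37C, HFF cells received test compound and HCMV-luciferase (1 PFU/cell); reporter luminescence read 72 h later, data normalized against buffer-only and known inhibitor Salinomycin.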
SARS PLP yeast = blocks SARS-CoV papain-like protease in a yeast assay | S. cerevisiae expressing SARS-CoV PLpro, growth rescue | Potency, µM (top dose mostly 32.9 µM), actives largely listed as activators | actives 0.19% (n = 330,000); calls by dose curve; note: nearly all actives have a fitted effect of over 55% in size
MARV entry inh = inhibitors of Marburg virus binding or cell entry. Marburg virus pseudotyped entry inhibition, cell reporter. Potency, µM (series often up to 37.8 µM), actives largely listed as inhibitors. actives 1.8% (n = 300,000). AID 540276; calls by dose curve; tested in HEK293 cells
HCV inhibitor = inhibitors of hepatitis C virus infection. Huh7.5.1 HCVcc-Cre infection, luciferase reporter, 44 h. Potency, µM (highest dose often 41.8 µM), most hits filed as inhibitors. actives 3.4% (n = 340,000). AID 651820; active = well fitted inhibition curve with a large enough effect; inconclusive = small, poorly fitted or top-dose-only effect, or another doubt; inactive = no such curve, though single readings can be large or run the other way
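Antiviral activity was scored by luciferase reporter output from cells infected with HCVcc-Cre (~0.5 moi) in presence of compound, 44 h infection period, cells seeded 1,000/well 4 h prior.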
Of the large screens only hits and unclear results are named; the others gave an inactive call.

NC(=O)c1ccc(CSc2nc3ccccc3s2)cc1	LASV entry inh inconclusive, MARV entry inh inconclusive
O=C(Nc1cccc(S(=O)(=O)N2CCCCC2)c1)C1COc2ccccc2O1 (centres undefined)	HCV inhibitor 10µM (no result: LASV entry inh, MARV entry inh)
COc1ccc(OC)c(NC(=O)C2CCN(S(=O)(=O)c3c(C)noc3/C=C/c3ccc(C)cc3)CC2)c1	none (no result: SARS PLP yeast, MARV entry inh, HCV inhibitor)
CCC(NC(=S)NCc1ccc(F)cc1)c1ccc(C(C)C)cc1 (centres undefined)	HCMV antiviral -97, HCV inhibitor inconclusive (no result: LASV entry inh, MARV entry inh)
COc1ccc(CN2COc3ccc4c(-c5ccccc5)cc(=O)oc4c3C2)cc1	none (no result: SARS PLP yeast, HCV inhibitor)
CCCCN(C)Cc1c(C(=O)N2CCc3ccccc3C2)nc2ccc(Cl)cn12	MARV entry inh inconclusive
COc1ccc(OC)c(N=c2ssnc2Cl)c1	none
O=C(CCc1ccccc1)NC(NC(=S)Nc1ccc(Br)cc1)C(Cl)(Cl)Cl (centres undefined)	LASV entry inh inconclusive, MARV entry inh inconclusive, HCV inhibitor 2µM (no result: FMDV inh)
O=C(Cn1cc2ccccc2n1)N1CCOc2ccc(C(O)C3CCCCC3)cc2C1 (centres undefined)	none (no result: LASV entry inh, HCMV antiviral, SARS PLP yeast, MARV entry inh, HCV inhibitor)
Cn1nc([N+](=O)[O-])c(C(C#N)c2ccccn2)c(Cl)c1=O (centres undefined)	FMDV inh 31.6µM, HCMV antiviral -97.3, HCV inhibitor inconclusive (no result: LASV entry inh, MARV entry inh)
Cc1c(C=O)c2ccccn2c1C(=O)c1cccc([N+](=O)[O-])c1	HCV inhibitor inconclusive
Cc1ccc(Sc2c(O)c3ccccc3n(C)c2=O)cc1	MARV entry inh inconclusive
COc1ccc(OCC(=O)Nc2cc(-c3nn(C)c(=O)c4ccccc34)ccc2OC)cc1	LASV entry inh inconclusive, FMDV inh inconclusive, MARV entry inh 4.1µM, HCV inhibitor 8.9µM
CSc1ccccc1NC(=O)CSc1cccc[n+]1[O-]	HCMV antiviral -100
CN(C(=O)COC(=O)/C=C/c1ccc2c(c1)OCO2)c1c(N)n(Cc2ccccc2)c(=O)[nH]c1=O	none
CCOC(=O)c1c(NC(=O)CS(=O)(=O)c2cn(CC)c3ccccc23)sc2c1CCCCC2	LASV entry inh inconclusive, HCMV antiviral -71, HCV inhibitor inconclusive
COc1ccc(C(C)NC(=S)NCc2ccc(F)cc2)cc1OC (centres undefined)	none
Cc1ccc(CC(NC(=O)c2ccccc2)C(=O)N2CCCC2C(=O)O)cc1 (centres undefined)	HCMV antiviral -107
CCOC(=O)N1CCN(S(=O)(=O)N2CCCC(C(=O)NCc3ccc(OC)cc3)C2)CC1 (centres undefined)	HCMV antiviral active
Cn1c(SCc2ccccc2Cl)nc(=O)c2c1NC(=O)CC2c1cc(F)ccc1F (centres undefined)	none (no result: SARS PLP yeast, HCV inhibitor)
COc1cccc(N(CC(=O)N2CCCC2)S(C)(=O)=O)c1	none (no result: LASV entry inh, MARV entry inh)
Cc1ccc(C(=O)Nc2nc(-c3ccccn3)cs2)o1	HCV inhibitor inconclusive (no result: LASV entry inh, MARV entry inh)
CC(=O)N1CCc2cc(S(=O)(=O)NC(C(=O)Nc3ccc(C)cc3C)C(C)C)ccc21 (centres undefined)	none (no result: SARS PLP yeast, HCV inhibitor)
O=C(C1CCCN(S(=O)(=O)c2cccc3nsnc23)C1)N1CCN(c2ccccc2Cl)CC1 (centres undefined)	LASV entry inh inconclusive, FMDV inh 25µM, MARV entry inh 4µM (no result: SARS PLP yeast, HCV inhibitor)
O=C(Nc1ccccc1Cl)NC1(C(=O)NCCCN2CCOCC2)CCCCC1	HCMV antiviral -62
COc1ccc(CN2CCC2(C)C(=O)Nc2cccc(NS(C)(=O)=O)c2)c2ccccc12 (centres undefined)	FMDV inh inconclusive (no result: LASV entry inh, SARS PLP yeast, MARV entry inh, HCV inhibitor)
S=C(NCc1ccc(Cl)cc1)Nc1ccccc1	HCMV antiviral -66
Cc1cccc(NS(=O)(=O)c2cccc(C(=O)N3CCN(C/C=C/c4ccccc4)CC3)c2)c1	FMDV inh inconclusive, HCV inhibitor inconclusive (no result: LASV entry inh, MARV entry inh)
S=C(Nc1ccccc1)Nc1cccc(Cl)c1Cl	none (no result: LASV entry inh, MARV entry inh)
Cc1ccc(OC(C)C(=O)Nc2ccc(C)c(S(=O)(=O)Nc3ccc(C)cc3C)c2)cc1 (centres undefined)	LASV entry inh 16µM, MARV entry inh inconclusive, HCV inhibitor inconclusive
COc1cc(NC(=O)Cc2cccc3ccccc23)c(C(=O)O)cc1OC	none (no result: LASV entry inh, MARV entry inh)
CCN(CC)CC(=O)Nc1ccc2c(c1)Nc1ccccc1CC2	MARV entry inh inconclusive, HCV inhibitor 13µM
Cc1scc(C(=O)N/N=C/c2ccc([N+](=O)[O-])o2)c1C	HCMV antiviral -100 (no result: LASV entry inh, FMDV inh, MARV entry inh, HCV inhibitor)
COC(=O)c1c(NC(NC(=O)C(C)C)C(Cl)(Cl)Cl)sc2c1CCC2 (centres undefined)	LASV entry inh inconclusive, HCMV antiviral inconclusive, MARV entry inh inconclusive, HCV inhibitor inconclusive
O=C(Nc1ccncc1)c1ccc(Cl)c(S(=O)(=O)N2CCCC2)c1	HCMV antiviral -71, MARV entry inh inconclusive, HCV inhibitor inconclusive
CN1CC(=O)N(CC(=O)Nc2ccc(N3CCOCC3)cc2)C1=O	none (no result: LASV entry inh, MARV entry inh)
CCCCN1C(C(=O)c2ccccc2)=C(OC(=O)CC)c2ccccc2S1(=O)=O	LASV entry inh inconclusive, HCMV antiviral -107, MARV entry inh 7.9µM (no result: SARS PLP yeast, HCV inhibitor)
C=C1CCN(c2ccc(C(=O)NCc3ccccc3)cc2[N+](=O)[O-])CC1	none (no result: LASV entry inh, MARV entry inh)
COc1ccc(C(=O)NCCNC(=O)c2cnccn2)cc1OC	none
Cc1[nH]nc(Nc2ccccc2)c1[N+](=O)[O-]	LASV entry inh inconclusive
COc1cc(-c2cc(=O)c3c(O)cc(O)cc3o2)ccc1O	HCV inhibitor 13µM (no result: LASV entry inh, HCMV antiviral, MARV entry inh)
COc1ccc(S(=O)(=O)Nc2ccc3c(c2)CCC3)cc1	LASV entry inh inconclusive, HCMV antiviral inconclusive, HCV inhibitor inconclusive
N#CC(c1ccc(Cl)nn1)c1ccc(Cl)cc1Cl (centres undefined)	LASV entry inh inconclusive, MARV entry inh inconclusive, HCV inhibitor 11µM
COc1cc(N=Nc2cccc(S(N)(=O)=O)c2)c2ccccc2c1N	FMDV inh inconclusive, HCMV antiviral -66, HCV inhibitor inconclusive
CC(CCN1CCCCc2nc(C)c(C)cc21)=NOC[C@@H](O)[C@H]1O[C@@H]2OC(C)(C)O[C@H]2[C@@H]1O	LASV entry inh inconclusive (no result: FMDV inh, HCMV antiviral, SARS PLP yeast, HCV inhibitor)
CC(=O)Nc1ccc(N=c2cc([N+](=O)[O-])cc(Cl)n2O)cc1	LASV entry inh inconclusive, HCMV antiviral -85, MARV entry inh inconclusive, HCV inhibitor 10µM
O=C(Nc1nc2ccccc2[nH]1)c1ccc(Cl)c(S(=O)(=O)N2CCCC2)c1	LASV entry inh inconclusive, FMDV inh inconclusive, MARV entry inh inconclusive, HCV inhibitor 22µM (no result: HCMV antiviral)
Cc1ccc(Cl)cc1N1CCN(c2cccc[n+]2C)CC1	HCMV antiviral -93, MARV entry inh inconclusive
O=C(Nc1ccc(S(=O)(=O)N2CCCC2)cc1)C1COc2ccccc2O1 (centres undefined)	HCV inhibitor inconclusive (no result: LASV entry inh, MARV entry inh)
NCC(O)COc1cccc2ccccc12 (centres undefined)	none (no result: LASV entry inh, HCMV antiviral, SARS PLP yeast, MARV entry inh, HCV inhibitor)

Screening data from PubChem BioAssay.
